Reference: PubChem BioAssay (NCATS)
Records with an inconclusive call do not appear. Activity calls are given as the source filed them. The call rests on the fitted dose curve; in most records, active means well fitted inhibition curve with a large enough effect; inconclusive means small, poorly fitted or top-dose-only effect; inactive means no such curve, though single readings can be large or run the other way. Where a SMILES comes first, the peptide text is derived from it.

Columns and labels:
[1] = qHTS assay for measurement of the activity of small molecule inhibitors on Zika virus induced Caspase-3 activity in human iPSC derived neural progenitor cells (hNPCs) (AID 1224857); further: nearly all actives have a fitted effect of over 65% in size
Procedure, shortened: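 After overnight (16–20 h) culture at 350 cells/well, hNPCs get compound, then ZIKV 2 FFU/cell one hour later. Six hours on, Caspase-Glo 3/7 is added and luminescence measured.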

[2] = qHTS assay for measurement of the activity of small molecule inhibitors on Zika virus induced Caspase-3 activity in human astrocytoma cells (AID 1224859)
Procedure, shortened: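 Inhibition of Zika-induced caspase-3/7 activity: SNB-19 cells, 1 h compound pretreatment, ZIKV 2 FFU/cell for 6 h at 37 C, Caspase-Glo luminescence read-out.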

[3] = NS1 protein of Zika virus - qHTS assay to identify small molecule inhibitors in human HEK 293 cells (AID 1347053); further: series mostly up to about 46 µM; nearly all actives have a fitted effect of over 55% in size
Procedure, shortened: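 HEK 293; 20 h pre-culture, 37 C/5% CO2; cpd 1 h pre-infection; ZIKV MR766, MOI = 0.5, 24 h, 37 C; TR-FRET NS1 readout (two anti-NS1 Abs); norm. to no-virus vs infected.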

Measured: Potency

CCOc1ncc(F)c(=O)[nH]1
inactive: [1] | [2] | [3]

CCC(=O)O[C@]1(C(=O)COC)[C@@H](C)C[C@H]2[C@@H]3CCC4=CC(=O)C=C[C@]4(C)C3(F)[C@@H](O)C[C@@]21C (some centres undefined)
inactive: [1] | [2] | [3]

CC(C)NCCCC1(C(N)=O)c2ccccc2-c2ccccc21
inactive: [1] | [2] | [3]

Nc1nc2ccccc2n1Cc1ccc(F)cc1
inactive: [1] | [2] | [3]

CC(=O)N[C@@H](CO)C(=O)N[C@@H](CC(=O)O)C(=O)N[C@@H](CCCCN)C(=O)N1CCC[C@H]1C(=O)O (Ac-SDKP-OH)
inactive: [1] | [2] | [3]

Cc1ccc(C(C)OC(=O)C2(C)CCC(C(=O)O)C2(C)C)cc1 (centres undefined)
inactive: [1] | [2] | [3]

CCCC(=O)OCOC(=O)C1=C(C)NC(C)=C(C(=O)OC)C1c1cccc(Cl)c1Cl (centres undefined)
inactive: [1] | [2] | [3]

Nc1ncnc2nc[nH]c12
inactive: [1] | [2] | [3]

CC(C)(c1ccc(O)cc1)c1ccc(O)cc1
inactive: [1] | [2] | [3]

C[C@@H]1C[C@H]2[C@@H]3CCC4=CC(=O)C=C[C@]4(C)[C@@]3(F)[C@@H](O)C[C@]2(C)[C@@]1(O)C(=O)COC(=O)c1ccncc1
inactive: [1] | [2] | [3]

CC(C)(C)c1ccc(C(=O)CCCCl)cc1
inactive: [1] | [2] | [3]

CN1Cc2cc(C(=O)N3CCC(C4CCNCC4)CC3)ccc2NC(CC(=O)O)C1=O (centres undefined)
inactive: [1] | [2] | [3]

CCN(CC)CC(=O)Oc1ccc(NC(C)=O)cc1
inactive: [1] | [2] | [3]

Cc1cc(=O)oc2cc(O[C@@H]3SC[C@@H](O)[C@H](O)[C@H]3O)ccc12
inactive: [1] | [2] | [3]

CN1N=C(C(N)=O)CCC1=O
inactive: [1] | [2] | [3]

COc1ccc(CCC(C)=O)cc1
inactive: [1] | [2] | [3]

O=C1CCCc2c(O)cccc21
inactive: [1] | [2] | [3]

Cc1[nH]cnc1-c1ccc(Cl)cc1
inactive: [1] | [2] | [3]

CC(CC(C#N)(c1ccccc1)C(C)C)N(C)C (centres undefined)
inactive: [1] | [2] | [3]

CCC(CN)=C(c1ccccc1)c1ccccc1
inactive: [1] | [2] | [3]

COC(=O)[C@H]1[C@H]2C[C@@H]3c4[nH]c5cc(OC)ccc5c4CCN3C[C@H]2C[C@@H](OC(=O)/C=C/c2ccc(O)c(OC)c2)[C@@H]1OC
inactive: [1] | [2] | [3]

O=C1CC2(CCCC2)CC(=O)N1CCNCC1COc2ccccc2O1 (centres undefined)
inactive: [1] | [2] | [3]

Cc1cnc(NS(=O)(=O)c2ccc(N)cc2)nc1
inactive: [1] | [2] | [3]

CN1CCC(N(Cc2cccs2)c2ccccc2)CC1
inactive: [1] | [2] | [3]

Cc1cccc(N(C)C(=S)Oc2ccc3c(c2)C2CCC3C2)c1 (centres undefined)
inactive: [1] | [2] | [3]

O=C(c1ccco1)N1CCNCC1
inactive: [1] | [2] | [3]

CCCCOC(=O)CCCCCCCCC(=O)OCCCC
inactive: [1] | [2] | [3]

CCn1ccc(NS(=O)(=O)c2ccc(N)cc2)nc1=O
inactive: [1] | [2] | [3]

CCOC(=O)Oc1ccc(CCNC(=O)[C@H](CCSC)NC(C)=O)cc1OC(=O)OCC
inactive: [1] | [2] | [3]

CC(=O)OC[C@H]1O[C@@H](OC(C)=O)[C@H](OC(C)=O)[C@@H]1OC(C)=O
inactive: [1] | [2] | [3]

CN1CCCN=C1/C=C/c1cccs1
inactive: [1] | [2] | [3]

CCCCCCCCCCCCCCCCCCN(C)C
inactive: [1] | [2] | [3]

Cc1ccc(C(=O)C(=O)O)cc1C
inactive: [1] | [2] | [3]
